# Data: PubChem BioAssay (NCI)
# The panel holds about 83,000 compounds, 20% with a hit somewhere; the sample as a whole holds those more often.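 Method: cells in 96-well plates; compound added at one concentration; 48 h incubation; percent growth measured; values under 10 scored active.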 Unmarked numbers belong to inactive results. Active and inactive are the calls of the source.
# Tested on: NCI/ADR-RES ovarian
# Assay: NCI-60 one-dose screen, 48 h (100 = growth as untreated, 0 = no growth, -100 = all killed)
# Conditions: 10 µM unless noted
row,Structure (SMILES),growth
1,O=S(=O)(NCCCNc1nccc(-c2c(-c3ccc(F)c(O)c3)nc3sccn23)n1)c1ccc(Cl)cc1,103%
2,Nc1ccc(S(=O)(=O)c2ccc(Cl)cc2)cc1,95.2%
3,O=C1OC(c2ccccc2)=N/C1=C\c1ccc([N+](=O)[O-])cc1,104%
4,CC(Br)C(Br)c1cc2c(cc1Br)OCO2 (stereo unspecified),99.1%
5,COc1ncc(-c2ccc3ncnc(Nc4cccc(Cl)c4)c3c2)cc1NS(=O)(=O)CCN1CCOCC1,30.1%
6,CCCCC[C@@H]1Cc2cc(O)c(C(=O)O)c3c2[C@H](C[C@@]2(CCCO2)O3)O1,96.1%
7,CC(C)C[C@H](NC(=O)[C@@H](Cc1ccccc1)n1ccc(Nc2ccccc2)cc1=O)B(O)O,75%
8,N#CC1=C(N)n2nc(-c3ccncc3)nc2NC1c1cccc2ccccc12 (stereo unspecified),91.9%
9,O=c1cc(C2NCCc3c2[nH]c2ccccc32)c2c(ccc3ccccc32)o1 (stereo unspecified),78.7%
10,CC(C)CCC[C@@H](C)[C@H]1CC[C@H]2[C@@H]3CC[C@H]4C/C(=N/O)CC[C@]4(C)[C@H]3CC[C@]12C,111%
11,COc1ccc(/C=C/C(=O)c2cccc(B(O)O)c2)cc1O,48.9%
12,O=c1oc2c([nH]c3ccc4ccccc4c32)c2ccccc12,104%
13,O=C(NCCc1c[nH]c2ccccc12)C1Cc2ccccc2CN1C(=O)c1ccco1 (stereo unspecified),128%
14,CC/C=C\C[C@H]1C/C=C2/C(=O)C(Cl)=C[C@@H]2C/C=C\CCCC(=O)O1,6.27% (active)
15,C/C(=N\NC(=O)CC#N)c1cc2cc(Cl)ccc2o1,110%
16,O=C(Nc1ccc(F)cc1)c1cc([N+](=O)[O-])ccc1O,72.9%
17,CCN(CC)CCSc1c2ccc(Cl)cc2nc2ccc(OC)cc12,105%
18,O=[N+]([O-])c1ccc(S(=O)(=O)N2CCN(c3ccnc4cc(Cl)ccc34)CC2)c([N+](=O)[O-])c1,95.5%
19,O=[N+]([O-])c1c(S(=O)(=O)O)cc2cc(S(=O)(=O)O)ccc2c1[N+](=O)[O-],102%

row,Structure (SMILES),growth
1,Clc1nc(Cl)c2ncn(C/C=C/Cn3cnc4c(Cl)nc(Cl)nc43)c2n1,99%
2,CC(C)C[C@H](NC(=O)Cn1ccc(NCc2ccccc2)cc1=O)B(O)O,80.7%
3,N#Cc1ccc(NC(=O)c2ccc3cccnc3c2O)cc1,8.81% (active)
4,CCCCCCc1nc2c(c(C)nn2-c2ccccc2)c2c1CCCCC2,110%
5,Nc1nc(N)c2nc(CNc3ccc(C(=O)CC(CCC(=O)O)C(=O)O)cc3)cnc2n1 (stereo unspecified),25.6%
6,Nc1nc(Cl)c2c(ncn2Cc2ccc(CCl)cc2)n1,98.4%
7,CCOc1ccc(/C=C/C=N/NC(N)=S)cc1,82.6%
8,COc1cc(/C=C/C(=O)c2ccccc2O)ccc1OCCCOc1cc2c(cc1OC)C(=O)N1CCC[C@H]1C=N2,19.3%
9,CC(CCc1ccccc1)NC(=O)c1n[nH]c(=O)c2ccccc12 (stereo unspecified),121%
10,COc1cc(-c2nc(-c3nc4ccccc4[nH]3)cc3c2[nH]c2ccccc23)cc(OC)c1OC,32.2%
11,O=C(/C=C/CN1CCOCC1)Nc1cc2c(Nc3ccc(F)c(Cl)c3F)ncnc2cc1OCCOC(F)F,36.2%
12,COc1cc(NS(C)(=O)=O)ccc1Nc1c2ccc([N+](=O)[O-])cc2nc2c(C)cccc12,58.6%
13,O=S(=O)(NCCCNc1cc(-c2cn(-c3ccccc3)nc2-c2cccc(O)c2)ccn1)c1cccc2ccccc12,39.9%
14,O=c1[nH]c(-c2cn(-c3ccc(Cl)cc3)nn2)nc2ccccc12,63.9%
15,CCN(C(=O)c1cc2ccccc2[nH]1)[C@H]1CCC[C@@H](NCc2ccc(OC)cc2)C1,88.4%
16,COc1ccc(/C=C/C(=O)c2ccc(B(O)O)cc2)cc1O,92.3%
17,Clc1ccc2c(c1)NC1(CCSc3ccccc31)n1nccc1-2 (stereo unspecified),98.6%
18,O=C1NC(Cc2c[nH]c3ccccc23)C(=O)N1Cc1ccc(Cl)cc1 (stereo unspecified),106%
19,CCCCCCCCCCC/C=C\C[C@H](O)C/C=C1/C(=O)C=C[C@@H]1C/C=C\CCCC(=O)OC,9.04% (active)

# Tested on: T-47D breast
# Assay: as above
# Conditions: 10 µM unless noted
row,Structure (SMILES),growth
1,O=S(=O)(NCCCNc1nccc(-c2c(-c3ccc(F)c(O)c3)nc3sccn23)n1)c1ccc(Cl)cc1,66.1%
2,Nc1ccc(S(=O)(=O)c2ccc(Cl)cc2)cc1,104%
3,O=C1OC(c2ccccc2)=N/C1=C\c1ccc([N+](=O)[O-])cc1,106%
4,CC(Br)C(Br)c1cc2c(cc1Br)OCO2 (stereo unspecified),73.7%
5,COc1ncc(-c2ccc3ncnc(Nc4cccc(Cl)c4)c3c2)cc1NS(=O)(=O)CCN1CCOCC1,-10.6% (active)
6,CCCCC[C@@H]1Cc2cc(O)c(C(=O)O)c3c2[C@H](C[C@@]2(CCCO2)O3)O1,108%
7,CC(C)C[C@H](NC(=O)[C@@H](Cc1ccccc1)n1ccc(Nc2ccccc2)cc1=O)B(O)O,-15.4% (active)
8,N#CC1=C(N)n2nc(-c3ccncc3)nc2NC1c1cccc2ccccc12 (stereo unspecified),66.2%
9,O=c1cc(C2NCCc3c2[nH]c2ccccc32)c2c(ccc3ccccc32)o1 (stereo unspecified),59.1%
10,CC(C)CCC[C@@H](C)[C@H]1CC[C@H]2[C@@H]3CC[C@H]4C/C(=N/O)CC[C@]4(C)[C@H]3CC[C@]12C,103%
11,COc1ccc(/C=C/C(=O)c2cccc(B(O)O)c2)cc1O,32.4%
12,O=c1oc2c([nH]c3ccc4ccccc4c32)c2ccccc12,77.5%
13,O=C(NCCc1c[nH]c2ccccc12)C1Cc2ccccc2CN1C(=O)c1ccco1 (stereo unspecified),105%
14,CC/C=C\C[C@H]1C/C=C2/C(=O)C(Cl)=C[C@@H]2C/C=C\CCCC(=O)O1,-16.1% (active)
15,C/C(=N\NC(=O)CC#N)c1cc2cc(Cl)ccc2o1,78.4%
16,O=C(Nc1ccc(F)cc1)c1cc([N+](=O)[O-])ccc1O,56%
17,CCN(CC)CCSc1c2ccc(Cl)cc2nc2ccc(OC)cc12,-39.9% (active)
18,O=[N+]([O-])c1ccc(S(=O)(=O)N2CCN(c3ccnc4cc(Cl)ccc34)CC2)c([N+](=O)[O-])c1,60.3%
19,O=[N+]([O-])c1c(S(=O)(=O)O)cc2cc(S(=O)(=O)O)ccc2c1[N+](=O)[O-],109%

row,Structure (SMILES),growth
1,Clc1nc(Cl)c2ncn(C/C=C/Cn3cnc4c(Cl)nc(Cl)nc43)c2n1,38.2%
2,CC(C)C[C@H](NC(=O)Cn1ccc(NCc2ccccc2)cc1=O)B(O)O,-14.6% (active)
3,N#Cc1ccc(NC(=O)c2ccc3cccnc3c2O)cc1,27.3%
4,CCCCCCc1nc2c(c(C)nn2-c2ccccc2)c2c1CCCCC2,92.2%
5,Nc1nc(N)c2nc(CNc3ccc(C(=O)CC(CCC(=O)O)C(=O)O)cc3)cnc2n1 (stereo unspecified),49.5%
6,Nc1nc(Cl)c2c(ncn2Cc2ccc(CCl)cc2)n1,90.2%
7,CCOc1ccc(/C=C/C=N/NC(N)=S)cc1,38.2%
8,COc1cc(/C=C/C(=O)c2ccccc2O)ccc1OCCCOc1cc2c(cc1OC)C(=O)N1CCC[C@H]1C=N2,21.8%
9,CC(CCc1ccccc1)NC(=O)c1n[nH]c(=O)c2ccccc12 (stereo unspecified),95.8%
10,COc1cc(-c2nc(-c3nc4ccccc4[nH]3)cc3c2[nH]c2ccccc23)cc(OC)c1OC,25%
11,O=C(/C=C/CN1CCOCC1)Nc1cc2c(Nc3ccc(F)c(Cl)c3F)ncnc2cc1OCCOC(F)F,1.51% (active)
12,COc1cc(NS(C)(=O)=O)ccc1Nc1c2ccc([N+](=O)[O-])cc2nc2c(C)cccc12,1.78% (active)
13,O=S(=O)(NCCCNc1cc(-c2cn(-c3ccccc3)nc2-c2cccc(O)c2)ccn1)c1cccc2ccccc12,33.1%
14,O=c1[nH]c(-c2cn(-c3ccc(Cl)cc3)nn2)nc2ccccc12,54.4%
15,CCN(C(=O)c1cc2ccccc2[nH]1)[C@H]1CCC[C@@H](NCc2ccc(OC)cc2)C1,82.7%
16,COc1ccc(/C=C/C(=O)c2ccc(B(O)O)cc2)cc1O,79.2%
17,Clc1ccc2c(c1)NC1(CCSc3ccccc31)n1nccc1-2 (stereo unspecified),101%
18,O=C1NC(Cc2c[nH]c3ccccc23)C(=O)N1Cc1ccc(Cl)cc1 (stereo unspecified),94.3%
19,CCCCCCCCCCC/C=C\C[C@H](O)C/C=C1/C(=O)C=C[C@@H]1C/C=C\CCCC(=O)OC,-8.92% (active)
